# Measurements taken from PubChem BioAssay (NCI).
# This is part of a sample that, as a whole, favours compounds with a hit. Of some 83,000 tested, about 20% had one in any assay.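 Step 1: grow cells in 96-well plates. Step 2: add test compound at a single concentration. Step 3: incubate 48 h. Step 4: record percent growth.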 Calls of active or inactive are those of the source.
# Tested on: NCI-H226 lung
# Test: NCI-60 one-dose screen, 48 h (100 = growth as untreated, 0 = no growth, -100 = all killed)
# Conditions: 10 µM
# Description: Growth inhibition of the NCI-H226 human Non-Small Cell Lung tumor cell line is measured as a screen for anti-cancer activity. Cells are grown in 96 well plates and exposed to the test compound for 48 hours. Compounds are tested at a single concentration, which is 10^-5 M for most compounds. The reported endpoint is percent growth (GI% or GIPRCNT), where numbers from 0 - 100% represent growth inhibition, and numbers from -100% - 0 represent cell death. For example, a value of 40 represents 60% growth inhibition. A value of 0 means no net growth occurred over the course of the experiment. A value of -40 indicates 40% of cells at the beginning of the experiment died by the end of the experiment. A value of -100 means all cells are dead at the end of the experiment.
# NCI-60 Human Tumor Cell Lines Screen was performed using the standard one-dose NCI protocol, which is described in more detail at https://dtp.cancer.gov/discovery_development/nci-60/default.htm.
# Compounds with GIPRCNT values below 10 were considered active. Activity score was based on GIPRCNT using the following formula: […]
# Score is 0 for GIPRCNT values of 100 or above, 50 for GIPRCNT values of 0, and 100 for GIPRCNT values of -100.
row,SMILES,growth
1,O=C1/C(=C\c2ccc(Cl)cc2)CN(C(=O)c2ccccc2)C/C1=C\c1ccc(Cl)cc1,10% (inactive)
2,CN(C)c1ccc(-c2cc(-c3cccc(NS(C)(=O)=O)c3)nc(N)c2C#N)cc1,39.6% (inactive)
3,COC(=O)[C@@H]1[C@H](O)[C@H](C)[C@H](O)[C@@](C)(O)/C=C\C=C(C)C(=O)Nc2c(C)c(OC(C)=O)c3c(c2O)C(=O)C(C)=C2OCOC(=C23)C(C)=C[C@@](C)(O)[C@H](O)[C@@H](C)[C@H]1OC(C)=O,109% (inactive)
4,COc1cc(-c2cc(/C=C3\C(=O)Nc4ccc(Cl)cc43)[nH]n2)cc(OC)c1OC,58.2% (inactive)
5,CCOC(=O)C(NC(=O)C(Cl)Cl)C(O)c1ccccc1 (stereo not given),93.1% (inactive)
6,COc1ccc(-c2nn(-c3cccc(NC(=O)c4cccc(C(F)(F)F)c4)c3)cc2-c2ccncc2)cc1Cl,52.1% (inactive)
7,CC[C@H](C)C(=O)O[C@H]1CCC=C2C=C[C@H](C)C(CCC3C[C@@H](O)CC(=O)O3)[C@H]21 (stereo not given in full),76.8% (inactive)
8,COc1ccc2c(c1)N(CCO)C1=C(C(=O)OC1)C2c1ccc(OC)c(OC)c1 (stereo not given),46.7% (inactive)
9,COc1cc2cc3c(nc2cc1OC)CCN3Cc1ccc(NC(=O)c2ccc(Cl)c(C(F)(F)F)c2)cc1,71.2% (inactive)
10,O=C1N=NC2=C1c1c3ccccc3c(O)n1CC2,105% (inactive)
11,COc1ccc(-c2nc(-c3nc4cc(Cl)c(Cl)cc4[nH]3)c3ccccn23)cc1,44.5% (inactive)
12,O=[N+]([O-])c1ccc(Oc2cccnc2)c([N+](=O)[O-])c1,89.7% (inactive)
13,Cn1c(C(N)=O)cc2c1-c1nc(Nc3ccccc3)ncc1CCC2,38.1% (inactive)
14,CCN(CC)CCC(CNc1c(C)cnc2cc(Cl)ccc12)c1ccc(Cl)cc1 (stereo not given),102% (inactive)
15,COc1cc(-c2cc(/C=C/C(=O)c3ccc(N)cc3)[nH]n2)cc(OC)c1OC,51.8% (inactive)
16,CCN1CCCC1CNC(=O)c1ncc(-c2ccc(C(F)(F)F)cc2)c(NC2CCCCCC2)n1 (stereo not given),86% (inactive)
17,Cc1cccc2c(NCCN(C)C)c3cccc(C(=O)NCCN(C)C)c3nc12,22.4% (inactive)
18,Clc1ccc(Sc2nc(NC3CC3)nc(Sc3ccc(Cl)cc3)n2)cc1,83.4% (inactive)
19,COc1ccc(OC)c(/C=C/c2nc(SCc3ccccc3)n(-c3ccc(Cl)cc3)n2)c1,72.7% (inactive)
20,CC/C(=C(/c1ccc(OCCN(C)C)cc1)c1ccc(OC(=O)CCCCC(=O)c2c(C)[nH]c(/C=C3\N=C(c4ccc[nH]4)C=C3OC)c2C)cc1)c1ccccc1,54.4% (inactive)

row,SMILES,growth
1,O=C(Nc1cccc(Cl)c1)Nc1nccs1,99.6% (inactive)
2,CN(C)CCN=c1nc2c(c(N)n1-c1ccccc1)c(=S)n(-c1ccccc1)c(=S)n2-c1ccccc1,82.3% (inactive)
3,Cc1ccc2oc3nc(C)c(C(=O)NCc4ccccc4)cc3c(=O)c2c1,104% (inactive)
4,COc1ccc(-c2nn(-c3cccc(NC(=O)Nc4cccc(C(F)(F)F)c4)c3)cc2-c2ccncc2)cc1Cl,25.7% (inactive)
5,COc1cc2c(cc1OCCCCCCN1CCN(CC(=O)Nc3ccc(Cl)cc3C(=O)c3ccccc3Cl)CC1)N=CC1CCCN1C2=O (stereo not given),-82% (active)
6,CN(C)CCN1C(=O)c2cccc3c(-c4ccc5ncn(C6CCCCC6)c5c4)ccc(c23)C1=O,25.1% (inactive)
7,Cc1cc(C)c(CCc2cc(C)c(C)cc2C)cc1C,92.3% (inactive)
8,CCC(=O)N1C/C(=C/c2ccc(Cl)cc2)C(=O)/C(=C/c2ccc(Cl)cc2)C1,-53.9% (active)
9,COc1ccc(OC)c(/C=C/c2nnc(Nc3ccc(Cl)cc3)o2)c1,56.1% (inactive)
10,COc1cccc(Cn2c(-c3nonc3N)nc3ccccc32)c1,49.2% (inactive)
11,CC(=O)N1C/C(=C/c2ccc(Cl)cc2)C(=O)/C(=C/c2ccc(Cl)cc2)C1,-39.5% (active)
12,COc1cc(NC(=O)c2sc3nc4c(cc3c2N)C(O)CCC4)cc(OC)c1 (stereo not given),97.1% (inactive)
13,Cn1c(N)c(N=Nc2ccc(S(=O)(=O)Nc3nccs3)cc2)c(=O)n(C)c1=O,104% (inactive)
14,COc1cc(OC)cc(-c2cncn2-c2ccc(-c3nc4cc(OC)cc(OC)c4s3)cc2)c1,67.7% (inactive)
15,O=C(N/N=C/c1cc2ccccc2c2ccccc12)c1cc(O)c(O)c(O)c1,95.6% (inactive)
16,O=C(CC(C(=O)c1ccccc1)N1CCOCC1)c1ccccc1 (stereo not given),90.3% (inactive)
17,Cc1occc1-c1nnc(SCC(=O)c2ccc(NC(=O)CC(C)C)cc2)o1,109% (inactive)
18,Cn1c([N+](=O)[O-])cnc1/C=C1\Oc2cc(Cl)ccc2C1=O,59.5% (inactive)
19,C#Cc1ccc(-n2c(/C=C/c3ccc4ccccc4n3)nc3ncccc3c2=O)cc1,-81.9% (active)
20,COc1cc(C)ccc1C(=O)c1ccc(C)cc1OC,62.9% (inactive)
